According to PubChem BioAssay:
Active and inactive are the calls of the source.

Experiments:
[1] = system: PRMT1 (protein arginine N-methyltransferase 1); experiment: small molecules binding arginine methyltransferase PRMT1 – biochemical, small-molecule microarray, 635 nm fluorescence, primary screen (AID 1088); details: higher = more signal;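 also: binding of Prmt1 protein to compounds spotted on small-molecule microarray slides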
[2] = growth effects on S. cerevisiae YJM789 – YJM789 clinical isolate, OD600, 24 h, basal, primary screen (AID 1089); details: higher = more signal, called active from +8 up or from −8 down;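 also: growth of clinical yeast isolate S. cerevisiae YJM 789 seeded 1000 cells per well; test concentration not given here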
[3] = S. pombe growth modifiers, basal conditions – strain 972, OD600, 24 h, no modulator, primary screen (AID 1090);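 also: basal condition with compound alone and no growth modifier present; test concentration not given here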; details: S. pombe 972 growth, higher = more signal, called active from +8 up or from −8 down
[4] = budding yeast growth modifiers under rapamycin – strain BY4716, OD600, 96 h, primary screen (AID 1091); also: test concentration not given here; details: S. cerevisiae BY4716 + rapamycin, higher = more signal, called active from +8 up or from −8 down
[5] = target: Torsin-1A-interacting protein 2 (Homo sapiens) (UniProt Q8NFQ8); experiment: small molecules binding lysate-expressed LULL1 – cell lysate, human LULL1 lysate, 635/667 nm fluorescence, primary screen (AID 1092); details: small-molecule microarray, hLULL1 lysate binding, 635 nm fluorescence; higher = more signal;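 also: probe is lysate of COS7 cells overexpressing human LULL1; score merges per-feature 667 nm fluorescence with signal-to-noise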
Sequence of Torsin-1A-interacting protein 2 (Homo sapiens) (Q8NFQ8 whole entry, looked up): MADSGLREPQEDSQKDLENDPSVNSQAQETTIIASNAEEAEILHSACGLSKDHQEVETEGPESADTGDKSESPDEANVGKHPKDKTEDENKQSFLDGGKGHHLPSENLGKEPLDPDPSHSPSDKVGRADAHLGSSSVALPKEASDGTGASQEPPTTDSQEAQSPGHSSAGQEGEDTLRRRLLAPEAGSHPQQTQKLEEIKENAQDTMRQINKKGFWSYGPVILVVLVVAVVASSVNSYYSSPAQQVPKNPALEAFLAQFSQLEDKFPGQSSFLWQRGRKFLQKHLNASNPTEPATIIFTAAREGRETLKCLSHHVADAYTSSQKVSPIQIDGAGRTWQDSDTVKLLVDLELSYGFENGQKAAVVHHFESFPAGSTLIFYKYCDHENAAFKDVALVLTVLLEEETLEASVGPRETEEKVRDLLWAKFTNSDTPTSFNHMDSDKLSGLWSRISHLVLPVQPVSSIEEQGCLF

[6] = optical density change of DRC41 E. coli – strain DRC41, OD650, 24 h, E. coli filamentation project, primary screen (AID 1093);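 also: MC1000 strain lacking acrAB efflux and sulA so SOS filamentation is blocked; test concentration not given here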; details: E. coli DRC41 growth, higher = more signal, called active from +8 up or from −8 down
[7] = probe aLefty2 binding to arrayed compounds – biochemical, biotinylated probe, 635/667 nm fluorescence, primary screen (AID 1094); details: small-molecule microarray, higher = more signal;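 also: score merges spot fluorescence near 667 nm with spot signal-to-noise ratio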
[8] = system: Noggin (protein binding on small-molecule microarray); experiment: small molecules binding Noggin protein – biochemical, 635/667 nm fluorescence, primary screen (AID 1095); details: 635 nm fluorescence, higher = more signal;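 also: score merges 667 nm feature fluorescence with signal to noise over triplicate slides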
[9] = target: Neurogenic locus notch homolog protein 3 (Homo sapiens) (UniProt Q9UM47); experiment: small molecules binding NOTCH3 protein – biochemical, 635/667 nm fluorescence, primary screen (AID 1096); details: small-molecule microarray, 635 nm fluorescence, higher = more signal
Sequence of Neurogenic locus notch homolog protein 3 (Homo sapiens) (Q9UM47 whole entry, looked up): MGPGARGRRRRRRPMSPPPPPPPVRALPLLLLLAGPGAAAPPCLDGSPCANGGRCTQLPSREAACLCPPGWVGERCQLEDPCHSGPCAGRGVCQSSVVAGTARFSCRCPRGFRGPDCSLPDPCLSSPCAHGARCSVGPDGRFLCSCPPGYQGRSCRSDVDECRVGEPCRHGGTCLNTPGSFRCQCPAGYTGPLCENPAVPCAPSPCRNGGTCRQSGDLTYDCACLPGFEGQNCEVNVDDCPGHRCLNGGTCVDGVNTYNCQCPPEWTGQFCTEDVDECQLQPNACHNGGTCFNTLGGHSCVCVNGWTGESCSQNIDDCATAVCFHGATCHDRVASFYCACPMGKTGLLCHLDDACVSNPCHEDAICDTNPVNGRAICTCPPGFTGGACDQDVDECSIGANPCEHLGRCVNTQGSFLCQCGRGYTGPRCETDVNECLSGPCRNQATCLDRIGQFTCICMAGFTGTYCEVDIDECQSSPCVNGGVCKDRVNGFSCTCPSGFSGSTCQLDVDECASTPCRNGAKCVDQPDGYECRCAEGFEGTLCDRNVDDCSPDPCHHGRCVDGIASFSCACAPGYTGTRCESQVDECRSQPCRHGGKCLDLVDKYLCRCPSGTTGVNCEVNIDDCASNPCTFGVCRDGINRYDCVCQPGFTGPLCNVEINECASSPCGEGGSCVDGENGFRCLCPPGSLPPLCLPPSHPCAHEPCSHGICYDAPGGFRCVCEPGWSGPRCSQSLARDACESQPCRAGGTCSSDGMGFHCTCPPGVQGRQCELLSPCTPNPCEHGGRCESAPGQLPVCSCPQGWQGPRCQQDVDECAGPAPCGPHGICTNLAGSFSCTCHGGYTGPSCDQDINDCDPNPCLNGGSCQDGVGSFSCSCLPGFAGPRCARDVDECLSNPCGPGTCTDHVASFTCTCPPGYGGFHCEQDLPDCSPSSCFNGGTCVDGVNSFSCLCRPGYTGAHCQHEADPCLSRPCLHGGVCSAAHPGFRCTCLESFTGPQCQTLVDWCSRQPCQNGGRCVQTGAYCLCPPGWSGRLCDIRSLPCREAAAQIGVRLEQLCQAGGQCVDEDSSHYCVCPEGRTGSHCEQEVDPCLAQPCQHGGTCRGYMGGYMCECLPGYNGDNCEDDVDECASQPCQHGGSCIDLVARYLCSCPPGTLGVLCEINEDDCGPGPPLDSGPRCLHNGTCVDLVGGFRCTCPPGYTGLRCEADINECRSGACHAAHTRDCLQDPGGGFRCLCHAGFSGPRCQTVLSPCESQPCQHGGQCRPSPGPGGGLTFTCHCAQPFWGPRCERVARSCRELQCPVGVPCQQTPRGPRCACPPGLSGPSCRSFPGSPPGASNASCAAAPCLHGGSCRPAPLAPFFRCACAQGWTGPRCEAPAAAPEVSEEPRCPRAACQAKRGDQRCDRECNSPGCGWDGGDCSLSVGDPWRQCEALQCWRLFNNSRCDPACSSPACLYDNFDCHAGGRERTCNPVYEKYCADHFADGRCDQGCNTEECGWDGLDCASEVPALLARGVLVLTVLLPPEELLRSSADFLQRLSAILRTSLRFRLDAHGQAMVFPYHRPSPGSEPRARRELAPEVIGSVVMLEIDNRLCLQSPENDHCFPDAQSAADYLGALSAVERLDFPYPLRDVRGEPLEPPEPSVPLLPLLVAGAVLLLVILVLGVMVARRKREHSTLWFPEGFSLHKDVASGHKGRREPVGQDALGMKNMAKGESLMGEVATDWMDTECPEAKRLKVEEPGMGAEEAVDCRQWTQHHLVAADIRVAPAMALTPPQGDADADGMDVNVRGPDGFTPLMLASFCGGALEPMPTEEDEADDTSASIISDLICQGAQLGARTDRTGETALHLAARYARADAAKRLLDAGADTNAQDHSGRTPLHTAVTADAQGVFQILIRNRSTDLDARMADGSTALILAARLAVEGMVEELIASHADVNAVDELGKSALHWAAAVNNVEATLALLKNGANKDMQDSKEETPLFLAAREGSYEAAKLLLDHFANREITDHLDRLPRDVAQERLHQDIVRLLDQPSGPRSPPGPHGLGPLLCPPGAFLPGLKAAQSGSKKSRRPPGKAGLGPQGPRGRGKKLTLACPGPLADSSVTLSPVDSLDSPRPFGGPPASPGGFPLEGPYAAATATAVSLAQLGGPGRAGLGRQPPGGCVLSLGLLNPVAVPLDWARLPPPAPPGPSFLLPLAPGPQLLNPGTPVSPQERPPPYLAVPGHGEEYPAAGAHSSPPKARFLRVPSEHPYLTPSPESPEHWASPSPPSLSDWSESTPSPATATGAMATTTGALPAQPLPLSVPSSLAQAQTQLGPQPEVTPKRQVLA

[10] = probe aEGFR binding to arrayed compounds – biochemical, biotinylated probe, 635/667 nm fluorescence, primary screen (AID 1097); details: small-molecule microarray, higher = more signal;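 also: probe is a biotinylated anti-EGFR antibody binding compounds printed on slides; score combines fluorescence near 667 nm and signal to noise of each spot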
[11] = system: Plasmodium falciparum Sir2 (PF13_0152, Sir2A); experiment: Plasmodium falciparum Sir2A binding compounds – biochemical, small-molecule microarray, 635 nm fluorescence, primary screen (AID 1098); details: fluorescence 635 nm, higher = more signal;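 also: score merges spot fluorescence intensity with its signal-to-noise ratio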
[12] = probe aDKK1 binding to arrayed compounds – biochemical, biotinylated probe, 635/667 nm fluorescence, primary screen (AID 1099); details: small-molecule microarray, higher = more signal;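 also: score merges 667nm spot fluorescence with signal to noise across triplicate slides; reference of the scale not given here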
[13] = probe aCHRDL2 binding to arrayed compounds – biochemical, biotinylated probe, 635/667 nm fluorescence, primary screen (AID 1100); details: small-molecule microarray, higher = more signal
[14] = change in splice reporter luminescence, either direction, cell-based, HEK293, spliceosome inhibition project, primary screen (AID 1101); details: HEK293 splicing luciferase reporter, 24 h, higher = more signal, called active from +8 up or from −8 down;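 also: HEK293 cells carrying a splicing-competent luciferase reporter gene; test concentration not given here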
[15] = target: Fibroblast growth factor 10 (Homo sapiens) (UniProt O15520); experiment: compounds binding fibroblast growth factor 10 – biochemical, small-molecule microarray, 635 nm fluorescence, primary screen (AID 1102); details: FGF10 binding, fluorescence 635 nm, higher = more signal
Sequence of Fibroblast growth factor 10 (Homo sapiens) (O15520 whole entry, looked up): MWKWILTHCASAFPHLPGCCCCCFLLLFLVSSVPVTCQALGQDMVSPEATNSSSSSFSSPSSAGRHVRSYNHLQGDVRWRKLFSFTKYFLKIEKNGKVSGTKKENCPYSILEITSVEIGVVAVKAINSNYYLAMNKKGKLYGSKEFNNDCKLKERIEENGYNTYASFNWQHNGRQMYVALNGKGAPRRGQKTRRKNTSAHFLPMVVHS

[16] = system: glycogen synthase kinase-3 (GSK3A per assay name; protocol says GSK3B); experiment: compounds binding glycogen synthase kinase-3 – biochemical, small-molecule microarray, 635 nm fluorescence, GSK3A, primary screen (AID 1103); details: fluorescence 635 nm, higher = more signal; also: the record names both GSK3A and GSK3B
[17] = target: Epidermal growth factor receptor (Homo sapiens) (UniProt P00533); experiment: compounds binding epidermal growth factor receptor – biochemical, small-molecule microarray, 635 nm fluorescence, primary screen (AID 1104); details: EGFR binding, higher = more signal;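 also: score merges 667 nm emission intensity with spot signal to noise over triplicate slides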
Sequence of Epidermal growth factor receptor (Homo sapiens) (P00533 whole entry, looked up): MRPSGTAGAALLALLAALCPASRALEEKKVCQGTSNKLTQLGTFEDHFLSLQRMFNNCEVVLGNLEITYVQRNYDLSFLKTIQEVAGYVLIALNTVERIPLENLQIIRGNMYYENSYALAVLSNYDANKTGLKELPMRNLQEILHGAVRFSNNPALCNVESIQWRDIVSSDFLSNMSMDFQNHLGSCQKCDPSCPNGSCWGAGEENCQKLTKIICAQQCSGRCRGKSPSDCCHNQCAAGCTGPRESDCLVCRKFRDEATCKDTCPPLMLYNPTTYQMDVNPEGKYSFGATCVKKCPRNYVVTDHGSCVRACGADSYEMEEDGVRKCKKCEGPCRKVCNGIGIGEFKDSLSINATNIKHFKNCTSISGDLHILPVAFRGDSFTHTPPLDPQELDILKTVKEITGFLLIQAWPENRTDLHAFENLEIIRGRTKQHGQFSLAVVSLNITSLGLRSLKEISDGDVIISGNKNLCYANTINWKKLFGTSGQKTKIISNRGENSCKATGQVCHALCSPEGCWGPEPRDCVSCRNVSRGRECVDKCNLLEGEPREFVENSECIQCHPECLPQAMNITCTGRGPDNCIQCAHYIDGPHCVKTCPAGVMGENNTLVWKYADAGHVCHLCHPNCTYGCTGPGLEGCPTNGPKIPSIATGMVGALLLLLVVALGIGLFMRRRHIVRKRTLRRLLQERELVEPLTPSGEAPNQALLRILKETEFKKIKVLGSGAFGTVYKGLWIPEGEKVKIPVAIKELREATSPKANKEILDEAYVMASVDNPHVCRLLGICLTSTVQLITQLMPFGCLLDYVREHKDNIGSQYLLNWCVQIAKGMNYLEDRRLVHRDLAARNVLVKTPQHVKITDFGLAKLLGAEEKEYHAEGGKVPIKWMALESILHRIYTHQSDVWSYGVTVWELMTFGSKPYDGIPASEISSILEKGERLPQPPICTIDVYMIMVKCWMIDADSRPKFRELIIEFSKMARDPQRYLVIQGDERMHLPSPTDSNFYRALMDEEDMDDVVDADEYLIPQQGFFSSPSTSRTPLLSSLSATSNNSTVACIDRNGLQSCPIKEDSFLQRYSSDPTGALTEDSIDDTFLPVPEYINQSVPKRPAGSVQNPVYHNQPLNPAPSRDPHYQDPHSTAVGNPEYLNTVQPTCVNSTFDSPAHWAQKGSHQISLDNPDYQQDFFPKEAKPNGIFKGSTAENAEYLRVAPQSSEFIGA

[18] = target: Follistatin-related protein 3 (Homo sapiens) (UniProt O95633); experiment: compounds binding follistatin-related protein 3 – biochemical, small-molecule microarray, 635 nm fluorescence, primary screen (AID 1105); details: FSTL3 binding, higher = more signal;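 also: score merges emission near 667 nm and signal to noise per printed spot across three slides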
Sequence of Follistatin-related protein 3 (Homo sapiens) (O95633 whole entry, looked up): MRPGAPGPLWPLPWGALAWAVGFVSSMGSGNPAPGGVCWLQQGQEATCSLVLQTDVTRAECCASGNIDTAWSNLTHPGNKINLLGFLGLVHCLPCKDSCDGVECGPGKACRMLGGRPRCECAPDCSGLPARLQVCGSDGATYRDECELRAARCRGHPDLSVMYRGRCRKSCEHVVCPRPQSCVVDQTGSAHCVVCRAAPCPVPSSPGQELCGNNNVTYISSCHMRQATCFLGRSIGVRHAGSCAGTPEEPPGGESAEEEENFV

[19] = target: Dickkopf-related protein 1 (Homo sapiens) (UniProt O94907); experiment: small molecules binding DKK1 protein – biochemical, small-molecule microarray, 635 nm fluorescence scan, primary screen (AID 1106); details: higher = more signal;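 also: score merges emission near 667 nm with signal to noise over three replicate slides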
Sequence of Dickkopf-related protein 1 (Homo sapiens) (O94907 whole entry, looked up): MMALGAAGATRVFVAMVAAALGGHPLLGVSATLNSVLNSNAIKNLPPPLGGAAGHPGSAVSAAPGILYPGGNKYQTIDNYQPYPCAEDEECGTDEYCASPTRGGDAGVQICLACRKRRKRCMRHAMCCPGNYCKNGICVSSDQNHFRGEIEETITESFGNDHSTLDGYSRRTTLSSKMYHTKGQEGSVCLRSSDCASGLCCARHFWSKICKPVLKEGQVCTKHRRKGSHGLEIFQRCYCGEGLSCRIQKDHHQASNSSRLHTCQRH

[20] = system: Inhibin beta A chain (activin A); experiment: small molecules binding activin A – biochemical, small-molecule microarray, 635 nm fluorescence scan, primary screen (AID 1107); details: INHBA, higher = more signal;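 also: mouse activin A protein probed at 4.33 µg/mL on printed slides; score merges bound-protein fluorescence near 667 nm with spot signal-to-noise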

SMILES	composite z-score [1]	z-score [2]	z-score [3]	z-score [4]	composite z-score [5]	z-score [6]	composite z-score [7]	composite z-score [8]	composite z-score [9]	composite z-score [10]	composite z-score [11]	composite z-score [12]	composite z-score [13]	z-score [14]	composite z-score [15]	composite z-score [16]	composite z-score [17]	composite z-score [18]	composite z-score [19]	composite z-score [20]
COc1ccc([Si](C)(C)[C@@H]2[C@@H](CCO)O[C@]3(C(=O)N(Cc4ccccc4)c4ccc(NC(=O)[C@H](C)O)cc43)[C@H]2C)cc1	1.54	2.85 (inactive)	0.386 (inactive)	7.41 (inactive)	2	0.655 (inactive)	-0.0766	1.25	1.05	-0.067	0.728	-0.106	-0.147	-1.75 (inactive)	0.867	1.29	0.778	1.14	0.43	-0.159
CCC#CCN(Cc1ccccc1Br)[C@H](/C=C/C1CC1)[C@@H](O)Cc1ccccc1	-0.134	-2.3 (inactive)	-1.55 (inactive)	-1.72 (inactive)	-0.783	1.35 (inactive)	0.208	-0.679	-0.838	-0.18	-0.306	0.0547	0.952	-0.739 (inactive)	-0.924	-0.0916	-1.03	-0.583	-0.642	0.384
NC(=O)NCC#Cc1ccc2c(c1)[C@]1(C(=O)N2)[C@H](c2ccccc2OCCO)N2[C@H](c3ccccc3)[C@H](c3ccccc3)OC(=O)[C@H]2[C@@H]1C(=O)O	0.507	0.798 (inactive)	-0.602 (inactive)	-0.675 (inactive)	1.31	1.4 (inactive)	-0.0201	0.192	-0.199	-0.185	1.27	-0.103	0.435	-0.724 (inactive)	-0.0931	-0.397	-0.218	-0.085	-0.266	0.894
O=C1CS(=O)(=O)C(c2cccc([N+](=O)[O-])c2)N1c1ccccc1 (stereo not given)	-0.0065	-2.58 (inactive)	-2.56 (inactive)	-0.811 (inactive)	1.85	0.672 (inactive)	0.554	0.253	0.336	0.583	0.175	0.913	0.157	-0.856 (inactive)	1.03	0.117	0.591	0.6	0.625	0.32
COC(=O)C1(CC(C)C)C=C2C(=C(c3ccccc3)C(=O)C2C)CN1 (stereo not given)	-0.291	-0.201 (inactive)	0.424 (inactive)	1.71 (inactive)	2.16	-0.326 (inactive)	1.1	-1.13	0.141	0.917	0.055	1.49	1.36	1.45 (inactive)	0.896	-0.713	0.233	0.261	-1.19	1.53
Cc1ccc(S[C@]2(C(=O)NC(C)C)CC(=O)N(Cc3cc(C(F)(F)F)cc(C(F)(F)F)c3)[C@@H]2c2ccc(CO)cc2)cc1	-0.44	-0.637 (inactive)	-1.03 (inactive)	-0.864 (inactive)	0.47	-0.0937 (inactive)	-0.117	-1.27	-1.27	-0.302	1.45	-0.227	0.675	0.681 (inactive)	-0.671	-1.27	-1.48	-1.57	-1.5	-0.403
O=C(c1ccccc1)N1C(=O)[C@]2(Cc3ccccc31)N=C(c1ccc(OCCCO)cc1)O[C@@H]2c1ccccc1	1.54	0.525 (inactive)	0.171 (inactive)	3.7 (inactive)	3.25	0.0249 (inactive)	-0.0059	1.12	1.07	-0.157	1.2	-0.0088	0.339	-0.936 (inactive)	1.42	1.31	0.0998	0.554	0.405	0.0538
C=CCN1C(=O)[C@]2(CCC(=O)OC(C)(C)C)N=C(c3ccc(OCCCO)cc3)O[C@@H]2c2ccccc21	1.08	-2.22 (inactive)	-1.56 (inactive)	3.46 (inactive)	2.02	1.06 (inactive)	0.128	0.501	0.772	0.401	0.765	0.177	0.947	-1.82 (inactive)	-0.184	0.298	0.348	0.635	0.384	1.18
COC(=O)[C@@]1(Cc2ccc(OC)cc2)[C@H]2c3cc(C(=O)N(C)C)n(Cc4ccc(OC(F)(F)F)cc4)c3C[C@H]2CN1C(=O)c1ccccc1	-0.708	0.461 (inactive)	1.08 (inactive)	0.649 (inactive)	3.39	-1.08 (inactive)	0.106	-0.588	-0.354	0.0139	0.518	0.34	1.15	1.32 (inactive)	-0.19	-0.448	-0.274	-0.558	-0.995	0.771
C=CCC(OC(C)=O)[C@@H]1[C@@H](N(Cc2ccc(-c3cccc(C(F)(F)F)c3)o2)C(=O)c2ccc(-c3ccccc3)cc2)c2cc(OCCCO)ccc2N1C(=O)Cc1ccc2ccccc2c1 (stereo not given in full)	-0.457	0.955 (inactive)	0.863 (inactive)	1.09 (inactive)	0.512	-0.898 (inactive)	-0.0928	-0.214	-0.3	-0.235	-0.417	-0.155	0.532	-0.435 (inactive)	-0.186	-1.22	-0.782	-0.116	-0.403	0.841
